Experimental data as given in PMC9911399, “Two distinct binding modes provide the RNA-binding protein RbFox with extraordinary sequence specificity”.
Positions count from the first letter of the chain named. In all, about 16,000 sequences were measured (“ka relative to ugcaugu”: median about 0.0091, highest 2% from about 0.032 on). The full list was thinned out, with the highest values kept by preference.

T1: RBFOX1 RRM (Homo sapiens, UniProt Q9NWB1 109-208)
T1 sequence: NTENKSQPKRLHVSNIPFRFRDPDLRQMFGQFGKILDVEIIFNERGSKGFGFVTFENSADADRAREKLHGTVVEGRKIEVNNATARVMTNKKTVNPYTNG

B1: GACACAU (DNA:RNA)
RNA: GGGAGACCGGAAUUCAGAUUGUCCGACACAUUUAAAUCCCGUCGUAGCCACCA
DNA 1: CAATCTGAATTCCGGTCTCCC
DNA 2: TGGTGGCTACGACGGGATT
B2: GAACACU (DNA:RNA)
RNA: B1 RNA with C27A, A28C, C29A, A30C
DNA 1: CAATCTGAATTCCGGTCTCCC
DNA 2: TGGTGGCTACGACGGGATT
B3: AGUUCUC (DNA:RNA)
RNA: B1 RNA with G25A, A26G, C27U, A28U, A30U, U31C
DNA 1: CAATCTGAATTCCGGTCTCCC
DNA 2: TGGTGGCTACGACGGGATT
B4: CUCUCGG (DNA:RNA)
RNA: B1 RNA with G25C, A26U, A28U, A30G, U31G
DNA 1: CAATCTGAATTCCGGTCTCCC
DNA 2: TGGTGGCTACGACGGGATT
B5: GAGGGCA (DNA:RNA)
RNA: B1 RNA with C27G, A28G, C29G, A30C, U31A
DNA 1: CAATCTGAATTCCGGTCTCCC
DNA 2: TGGTGGCTACGACGGGATT
B6: ACCACGG (DNA:RNA)
RNA: B1 RNA with G25A, A26C, A30G, U31G
DNA 1: CAATCTGAATTCCGGTCTCCC
DNA 2: TGGTGGCTACGACGGGATT
B7: UGCACGG (DNA:RNA)
RNA: B1 RNA with G25U, A26G, A30G, U31G
DNA 1: CAATCTGAATTCCGGTCTCCC
DNA 2: TGGTGGCTACGACGGGATT
B8: UGCCCGG (DNA:RNA)
RNA: B1 RNA with G25U, A26G, A28C, A30G, U31G
DNA 1: CAATCTGAATTCCGGTCTCCC
DNA 2: TGGTGGCTACGACGGGATT
B9: ACGCUGC (DNA:RNA)
RNA: GGGAGACCGGAAUUCAGAUUGUCCACGCUGCUUAAAUCCCGUCGUAGCCACCA
DNA 1: CAATCTGAATTCCGGTCTCCC
DNA 2: TGGTGGCTACGACGGGATT
B10: UGCACAA (DNA:RNA)
RNA: B1 RNA with G25U, A26G, U31A
DNA 1: CAATCTGAATTCCGGTCTCCC
DNA 2: TGGTGGCTACGACGGGATT
B11: UGUCUGC (DNA:RNA)
RNA: B9 RNA with A25U, C26G, G27U
DNA 1: CAATCTGAATTCCGGTCTCCC
DNA 2: TGGTGGCTACGACGGGATT
B12: UGCACCA (DNA:RNA)
RNA: B1 RNA with G25U, A26G, A30C, U31A
DNA 1: CAATCTGAATTCCGGTCTCCC
DNA 2: TGGTGGCTACGACGGGATT
B13: UGCACGA (DNA:RNA)
RNA: B1 RNA with G25U, A26G, A30G, U31A
DNA 1: CAATCTGAATTCCGGTCTCCC
DNA 2: TGGTGGCTACGACGGGATT
B14: UGCACGC (DNA:RNA)
RNA: B1 RNA with G25U, A26G, A30G, U31C
DNA 1: CAATCTGAATTCCGGTCTCCC
DNA 2: TGGTGGCTACGACGGGATT
B15: UUCUUAU (DNA:RNA)
RNA: B1 RNA with G25U, A26U, A28U, C29U
DNA 1: CAATCTGAATTCCGGTCTCCC
DNA 2: TGGTGGCTACGACGGGATT
B16: UGAUCGU (DNA:RNA)
RNA: B1 RNA with G25U, A26G, C27A, A28U, A30G
DNA 1: CAATCTGAATTCCGGTCTCCC
DNA 2: TGGTGGCTACGACGGGATT
B17: CCACUCA (DNA:RNA)
RNA: B9 RNA with A25C, G27A, G30C, C31A
DNA 1: CAATCTGAATTCCGGTCTCCC
DNA 2: TGGTGGCTACGACGGGATT
B18: GCAAACU (DNA:RNA)
RNA: B1 RNA with A26C, C27A, C29A, A30C
DNA 1: CAATCTGAATTCCGGTCTCCC
DNA 2: TGGTGGCTACGACGGGATT
B19: GGAACAC (DNA:RNA)
RNA: B1 RNA with A26G, C27A, U31C
DNA 1: CAATCTGAATTCCGGTCTCCC
DNA 2: TGGTGGCTACGACGGGATT
B20: AGCAUGC (DNA:RNA)
RNA: B9 RNA with C26G, G27C, C28A
DNA 1: CAATCTGAATTCCGGTCTCCC
DNA 2: TGGTGGCTACGACGGGATT
B21: UAGCAUC (DNA:RNA)
RNA: B9 RNA with A25U, C26A, U29A, G30U
DNA 1: CAATCTGAATTCCGGTCTCCC
DNA 2: TGGTGGCTACGACGGGATT
B22: AAGCAUC (DNA:RNA)
RNA: B9 RNA with C26A, U29A, G30U
DNA 1: CAATCTGAATTCCGGTCTCCC
DNA 2: TGGTGGCTACGACGGGATT
B23: UAGCAUG (DNA:RNA)
RNA: B9 RNA with A25U, C26A, U29A, G30U, C31G
DNA 1: CAATCTGAATTCCGGTCTCCC
DNA 2: TGGTGGCTACGACGGGATT
B24: AGCAUAA (DNA:RNA)
RNA: B1 RNA with G25A, A26G, C29U, U31A
DNA 1: CAATCTGAATTCCGGTCTCCC
DNA 2: TGGTGGCTACGACGGGATT
B25: UAGCAUA (DNA:RNA)
RNA: B9 RNA with A25U, C26A, U29A, G30U, C31A
DNA 1: CAATCTGAATTCCGGTCTCCC
DNA 2: TGGTGGCTACGACGGGATT
B26: AGCCUGC (DNA:RNA)
RNA: B9 RNA with C26G, G27C
DNA 1: CAATCTGAATTCCGGTCTCCC
DNA 2: TGGTGGCTACGACGGGATT
B27: AAGCAUA (DNA:RNA)
RNA: B9 RNA with C26A, U29A, G30U, C31A
DNA 1: CAATCTGAATTCCGGTCTCCC
DNA 2: TGGTGGCTACGACGGGATT
B28: AGCAUGA (DNA:RNA)
RNA: B9 RNA with C26G, G27C, C28A, C31A
DNA 1: CAATCTGAATTCCGGTCTCCC
DNA 2: TGGTGGCTACGACGGGATT
B29: AGAAUGC (DNA:RNA)
RNA: B9 RNA with C26G, G27A, C28A
DNA 1: CAATCTGAATTCCGGTCTCCC
DNA 2: TGGTGGCTACGACGGGATT
B30: ACCAGCA (DNA:RNA)
RNA: B9 RNA with G27C, C28A, U29G, G30C, C31A
DNA 1: CAATCTGAATTCCGGTCTCCC
DNA 2: TGGTGGCTACGACGGGATT
B31: AAGCAUG (DNA:RNA)
RNA: B9 RNA with C26A, U29A, G30U, C31G
DNA 1: CAATCTGAATTCCGGTCTCCC
DNA 2: TGGTGGCTACGACGGGATT

Target: T1, RBFOX1 RRM
Assay: EMSA; HiTS-Eq, 1 nM pool, 10 min; buffer printed only for the single-RNA assays: 10 mM Tris pH 7.5, 150 mM NaCl, 3.4 mM EDTA, 0.001% NP-40, 30 C
Details: tags: His6 N-terminal (pET28a); label: 5' 32P
Summary of the method: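 Relative association constants, normalised to the cognate motif, were derived by comparing read counts of each RNA species with those of the control reaction. The RNA sequenced was the free fraction, separated by 8% native PAGE after a 10 min equilibration in 50 µL of 1 nM 5′-radiolabelled RNA (7 randomized nucleotides) with increasing concentrations of purified wild-type or mutant RbFox RRM.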

Binder | binding signal
B1 | 0.000474 KA relative to UGCAUGU
B2 | 0.00588 KA relative to UGCAUGU
B3 | 0.0138 KA relative to UGCAUGU
B4 | 0.0101 KA relative to UGCAUGU
B5 | 0.0138 KA relative to UGCAUGU
B6 | 0.0054 KA relative to UGCAUGU
B7 | 0.077 KA relative to UGCAUGU
B8 | 0.0184 KA relative to UGCAUGU
B9 | 0.0121 KA relative to UGCAUGU
B10 | 0.00911 KA relative to UGCAUGU
B11 | 0.0316 KA relative to UGCAUGU
B12 | 0.00925 KA relative to UGCAUGU
B13 | 0.0767 KA relative to UGCAUGU
B14 | 0.252 KA relative to UGCAUGU
B15 | 0.00377 KA relative to UGCAUGU
B16 | 0.0285 KA relative to UGCAUGU

Binder | binding signal
B17 | 0.0037 KA relative to UGCAUGU
B18 | 0.00432 KA relative to UGCAUGU
B19 | 0.0079 KA relative to UGCAUGU
B20 | 0.888 KA relative to UGCAUGU
B21 | 0.0216 KA relative to UGCAUGU
B22 | 0.0137 KA relative to UGCAUGU
B23 | 0.795 KA relative to UGCAUGU
B24 | 0.00471 KA relative to UGCAUGU
B25 | 0.011 KA relative to UGCAUGU
B26 | 0.0203 KA relative to UGCAUGU
B27 | 0.00459 KA relative to UGCAUGU
B28 | 0.35 KA relative to UGCAUGU
B29 | 0.022 KA relative to UGCAUGU
B30 | 0.0049 KA relative to UGCAUGU
B31 | 0.674 KA relative to UGCAUGU
